# According to PMC8384837, “Expanding the binding specificity for RNA recognition by a PUF domain”:
# How the values were obtained:
# Test in all cases: yeast three-hybrid, YBZ-1, SC-Leu-His + 0.5 mM 3-AT, 4 days
# Conditions in all cases: tags: N-Gal4 AD-HA kept; label: inside an RPR1-promoter hybrid RNA with tandem MS2 sites; ssRNA
# PUM1 PUF domain R4-SYP = PUM1 PUF domain R4-SYP (Homo sapiens, UniProt Q14671 828-1176, N971S;H972Y;Q975P)
# Outline: (§1)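 Each repeat of the Pumilio-1 PUF domain was randomized at its three base-contacting residues, and these libraries were co-expressed from a centromeric plasmid with matching RNA elements in strain YBZ-1. After four days on SC-Leu (input) or SC-Leu-His + 0.5 mM 3-AT (selection), the repeat regions were PCR-amplified and Illumina-sequenced. The interaction score compares variant frequency between input and selection as a log change, computed in log2 with a pseudocount of 1 for absent variants.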
# PUM1 PUF domain R2-RTQ = PUM1 PUF domain R2-RTQ (Homo sapiens, UniProt Q14671 828-1176, N899R;Y900T)
# Outline: as §1
# PUM1 PUF domain R5-ERV = PUM1 PUF domain R5-ERV (Homo sapiens, UniProt Q14671 828-1176, C1007E;Q1011V)
# Outline: as §1
# PUM1 PUF domain R3-RCG = PUM1 PUF domain R3-RCG (Homo sapiens, UniProt Q14671 828-1176, C935R;R936C;Q939G)
# Outline: as §1
# PUM1 PUF domain R2-QWR = PUM1 PUF domain R2-QWR (Homo sapiens, UniProt Q14671 828-1176, N899Q;Y900W;Q903R)
# Outline: as §1
# PUM1 PUF domain R5-LQR = PUM1 PUF domain R5-LQR (Homo sapiens, UniProt Q14671 828-1176, C1007L;R1008Q;Q1011R)
# Outline: as §1
# PUM1 PUF domain R5-FHI = PUM1 PUF domain R5-FHI (Homo sapiens, UniProt Q14671 828-1176, C1007F;R1008H;Q1011I)
# Outline: as §1
# PUM1 PUF domain R5-QKV = PUM1 PUF domain R5-QKV (Homo sapiens, UniProt Q14671 828-1176, C1007Q;R1008K;Q1011V)
# Outline: as §1
# PUM1 PUF domain R4-PRC = PUM1 PUF domain R4-PRC (Homo sapiens, UniProt Q14671 828-1176, N971P;H972R;Q975C)
# Outline: as §1
# PUM1 PUF domain R3-NAL = PUM1 PUF domain R3-NAL (Homo sapiens, UniProt Q14671 828-1176, C935N;R936A;Q939L)
# Outline: as §1
# Chain of PUM1 PUF domain R3-RCG (Q14671 828-1176 C935R/R936C/Q939G): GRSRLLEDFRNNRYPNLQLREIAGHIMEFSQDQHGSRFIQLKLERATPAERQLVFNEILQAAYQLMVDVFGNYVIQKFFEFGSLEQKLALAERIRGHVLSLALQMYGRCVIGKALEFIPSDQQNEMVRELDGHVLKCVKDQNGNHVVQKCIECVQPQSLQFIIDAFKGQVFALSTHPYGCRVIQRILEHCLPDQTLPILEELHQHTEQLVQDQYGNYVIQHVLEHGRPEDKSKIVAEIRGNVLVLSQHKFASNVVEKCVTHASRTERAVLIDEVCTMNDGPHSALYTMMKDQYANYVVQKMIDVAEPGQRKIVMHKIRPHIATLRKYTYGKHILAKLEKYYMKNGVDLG
# Chain of PUM1 PUF domain R5-ERV (Q14671 828-1176 C1007E/Q1011V): as the sequence (Q14671 828-1176 C935R/R936C/Q939G) above, with R108C, C109R, G112Q, C180E, Q184V counted along it
# Chain of PUM1 PUF domain R5-LQR (Q14671 828-1176 C1007L/R1008Q/Q1011R): as the sequence (Q14671 828-1176 C935R/R936C/Q939G) above, with R108C, C109R, G112Q, C180L, R181Q, Q184R counted along it
# Chain of PUM1 PUF domain R4-SYP (Q14671 828-1176 N971S/H972Y/Q975P): as the sequence (Q14671 828-1176 C935R/R936C/Q939G) above, with R108C, C109R, G112Q, N144S, H145Y, Q148P counted along it
# Chain of PUM1 PUF domain R3-NAL (Q14671 828-1176 C935N/R936A/Q939L): as the sequence (Q14671 828-1176 C935R/R936C/Q939G) above, with R108N, C109A, G112L counted along it
# Chain of PUM1 PUF domain R2-QWR (Q14671 828-1176 N899Q/Y900W/Q903R): as the sequence (Q14671 828-1176 C935R/R936C/Q939G) above, with N72Q, Y73W, Q76R, R108C, C109R, G112Q counted along it
# Chain of PUM1 PUF domain R5-FHI (Q14671 828-1176 C1007F/R1008H/Q1011I): as the sequence (Q14671 828-1176 C935R/R936C/Q939G) above, with R108C, C109R, G112Q, C180F, R181H, Q184I counted along it
# Chain of PUM1 PUF domain R5-QKV (Q14671 828-1176 C1007Q/R1008K/Q1011V): as the sequence (Q14671 828-1176 C935R/R936C/Q939G) above, with R108C, C109R, G112Q, C180Q, R181K, Q184V counted along it
# Chain of PUM1 PUF domain R2-RTQ (Q14671 828-1176 N899R/Y900T): as the sequence (Q14671 828-1176 C935R/R936C/Q939G) above, with N72R, Y73T, R108C, C109R, G112Q counted along it
# Chain of PUM1 PUF domain R4-PRC (Q14671 828-1176 N971P/H972R/Q975C): as the sequence (Q14671 828-1176 C935R/R936C/Q939G) above, with R108C, C109R, G112Q, N144P, H145R, Q148C counted along it
sequence,measurement,setting,value
GGCUAGAACUAGUGGAUCCCCCGGCGCCCGGCGGCUCGAGCCCGGGUAAGUGUAUAUAGUCUGCAUGCCGCCGGGCGCCAUGCCUGCAGGUCGACUCUAGAAAACAUG,binding signal,PUM1 PUF domain R4-SYP,6.95 log2 enrichment (interaction score)
GGCUAGAACUAGUGGAUCCCCCGGCGCCCGGCGGCUCGAGCCCGGGUAAGUGUAAAAAGUCUGCAUGCCGCCGGGCGCCAUGCCUGCAGGUCGACUCUAGAAAACAUG,binding signal,PUM1 PUF domain R2-RTQ,2.44 log2 enrichment (interaction score)
GGCUAGAACUAGUGGAUCCCCCGGCGCCCGGCGGCUCGAGCCCGGGUAAGUGUGAAUAGUCUGCAUGCCGCCGGGCGCCAUGCCUGCAGGUCGACUCUAGAAAACAUG,binding signal,PUM1 PUF domain R5-ERV,3.34 log2 enrichment (interaction score)
GGCUAGAACUAGUGGAUCCCCCGGCGCCCGGCGGCUCGAGCCCGGGUAAGUGUACAUAGUCUGCAUGCCGCCGGGCGCCAUGCCUGCAGGUCGACUCUAGAAAACAUG,binding signal,PUM1 PUF domain R4-SYP,6.78 log2 enrichment (interaction score)
GGCUAGAACUAGUGGAUCCCCCGGCGCCCGGCGGCUCGAGCCCGGGUAAGUGUAAUUAGUCUGCAUGCCGCCGGGCGCCAUGCCUGCAGGUCGACUCUAGAAAACAUG,binding signal,PUM1 PUF domain R3-RCG,3.58 log2 enrichment (interaction score)
GGCUAGAACUAGUGGAUCCCCCGGCGCCCGGCGGCUCGAGCCCGGGUAAGUGUAAACAGUCUGCAUGCCGCCGGGCGCCAUGCCUGCAGGUCGACUCUAGAAAACAUG,binding signal,PUM1 PUF domain R2-QWR,4.86 log2 enrichment (interaction score)
GGCUAGAACUAGUGGAUCCCCCGGCGCCCGGCGGCUCGAGCCCGGGUAAGUGUAAGUAGUCUGCAUGCCGCCGGGCGCCAUGCCUGCAGGUCGACUCUAGAAAACAUG,binding signal,PUM1 PUF domain R3-RCG,2.96 log2 enrichment (interaction score)
GGCUAGAACUAGUGGAUCCCCCGGCGCCCGGCGGCUCGAGCCCGGGUAAGUGUCAAUAGUCUGCAUGCCGCCGGGCGCCAUGCCUGCAGGUCGACUCUAGAAAACAUG,binding signal,PUM1 PUF domain R5-LQR,3.47 log2 enrichment (interaction score)
same,binding signal,PUM1 PUF domain R5-ERV,2.93 log2 enrichment (interaction score)
GGCUAGAACUAGUGGAUCCCCCGGCGCCCGGCGGCUCGAGCCCGGGUAAGUGUUAAUAGUCUGCAUGCCGCCGGGCGCCAUGCCUGCAGGUCGACUCUAGAAAACAUG,binding signal,PUM1 PUF domain R5-FHI,2.85 log2 enrichment (interaction score)
same,binding signal,PUM1 PUF domain R5-LQR,2.83 log2 enrichment (interaction score)
same,binding signal,PUM1 PUF domain R5-QKV,2.71 log2 enrichment (interaction score)
GGCUAGAACUAGUGGAUCCCCCGGCGCCCGGCGGCUCGAGCCCGGGUAAGUGUAAAUAGUCUGCAUGCCGCCGGGCGCCAUGCCUGCAGGUCGACUCUAGAAAACAUG,binding signal,PUM1 PUF domain R4-PRC,2.48 log2 enrichment (interaction score)
same,binding signal,PUM1 PUF domain R5-LQR,1.81 log2 enrichment (interaction score)
same,binding signal,PUM1 PUF domain R5-ERV,5.11 log2 enrichment (interaction score)
same,binding signal,PUM1 PUF domain R3-NAL,3.24 log2 enrichment (interaction score)
same,binding signal,PUM1 PUF domain R3-RCG,0.63 log2 enrichment (interaction score)
